HCMV antiviral – human cytomegalovirus inhibition; HFF cells, HCMV-luciferase reporter, 72 h; active compounds read low; hit rate 4.5% among 410,000; activity change, negative = inhibition, % at 57.5 µM; in the data active = activity change below about -60%; inconclusive = no clear call, values can overlap the other calls; inactive = above about -39%
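Compounds were evaluated in HFFs infected with an HCMV luciferase reporter virus (MOI 1 PFU/cell). Luciferase in lysates collected 72 h post infection served as the replication measure.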
Sm TGR inh – S. mansoni TGR enzyme inhibition. Q962Y6. purified TGR, DTNB reduction, TNB absorbance 405 nm. Potency, µM (doses to about 114 µM), for inactives: top-dose activity change, negative = inhibition, most hits filed as inhibitors. hit rate 3% among 360,000. AID 485364; note: potency is the fitted concentration of half-maximal effect; nearly all actives have a fitted effect of over 60% in size
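Kinetic colorimetric format: TGR-catalysed, NADPH-driven DTNB reduction monitored via TNB absorbance. Enzyme dispensed at 20 nM; compound exposure 15 min at room temperature before reaction start.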
FBPA Giardia inh – blocks Giardia fructose-bisphosphate aldolase activity; A8B2U2; purified Giardia FBPA; Potency, µM (highest dose often 59.6 µM), without a hit: at the highest dose activity, negative = inhibition, hits mostly inhibitors; hit rate 0.71% among 290,000; AID 2451; note: potency is the fitted concentration of half-maximal effect; nearly all actives have a fitted effect of over 55% in size
Target sequence (A8B2U2 whole entry, looked up): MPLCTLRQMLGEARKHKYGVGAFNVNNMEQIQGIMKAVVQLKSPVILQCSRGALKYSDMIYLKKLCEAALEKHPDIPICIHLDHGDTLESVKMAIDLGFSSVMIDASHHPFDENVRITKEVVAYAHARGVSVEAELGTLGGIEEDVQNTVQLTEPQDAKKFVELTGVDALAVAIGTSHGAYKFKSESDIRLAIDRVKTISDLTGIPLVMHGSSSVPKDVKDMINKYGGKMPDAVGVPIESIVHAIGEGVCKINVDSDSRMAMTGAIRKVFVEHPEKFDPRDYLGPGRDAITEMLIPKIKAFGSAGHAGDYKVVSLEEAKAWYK
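40 nM FBPA preincubated 10 min at RT with compound (up to 57.5 uM final), then substrate plus GAPDH/TPI/NAD/arsenate coupling and diaphorase/resazurin added. Fluorescence read after 20 min at RT, 525/598 nm.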
RE007 growth inh – less growth of the S. pombe RE007 Vpr strain. S. pombe RE007 Vpr strain, BacTiter-Glo ATP luminescence, 24 h. Potency, µM (highest dose often 92.2 µM), for the others: top-dose activity change, negative = less growth, hits mostly inhibitors. hit rate 0.21% among 360,000. AID 651644; active = well fitted falling curve with a large enough effect; inconclusive = small, poorly fitted or top-dose-only effect; inactive = no such curve, though single readings can be large or run the other way; note: potency is the fitted concentration of half-maximal effect; nearly all actives have a fitted effect of over 50% in size
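Fission yeast RE007 carrying one integrated HIV-1 vpr copy, seeded at OD 0.01 in PMG+AL medium with 23 nL pinned compound. Grown 24 h at 30 degrees; viability read by BacTiter-Glo luminescence after 5 min.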
FMDV inh – antivirals against foot and mouth disease virus | FMDV antiviral cell-based qHTS | Potency, µM (series often up to 57.9 µM), inactives show at the highest dose activity change, negative = inhibition, hits mostly inhibitors | hit rate 1.2% among 410,000; calls by dose curve; tested in HEK293T cells; note: read-out not given here; potency is the fitted concentration of half-maximal effect; nearly all actives have a fitted effect of over 45% in size
Tb PYK inh – inhibitors of Trypanosoma brucei pyruvate kinase. Q57TT1. TbPYK enzyme, Kinase-Glo Plus ATP luminescence, 45 min. Potency, µM (doses to about 76.8 µM), for the others: top-dose activity, negative = inhibition, actives largely listed as inhibitors. AID 624173. hit rate 0.12% among 410,000; note: potency is the fitted concentration of half-maximal effect; nearly all actives have a fitted effect of over 50% in size
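Glycolytic pyruvate kinase of T. brucei was incubated with substrate, test compound and 130 uM ADP for 45 minutes at room temperature. Luminescent Kinase-Glo Plus signal was measured after 10 minutes.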
The depositor's hits bear a star; ? = inconclusive; . = not tested or not shown; ! = not confirmed by another sample; [ ] = remark or other dose. Sampled rows, rich in hits. Any-hit rate of the full collection: about 7.7%. Unless noted, calls come from the whole dose curve; as a rule, active = well fitted curve in the direction sought with a large enough effect; inconclusive = small, poorly fitted or top-dose-only effect, or another doubt; inactive = no such curve, though single readings can be large; an effect the other way counts as inactive or inconclusive. % is set by controls: 0 for no effect and ±100 for the full control effect.

SMILES	HCMV antiviral	Sm TGR inh	FBPA Giardia inh	RE007 growth inh	FMDV inh	Tb PYK inh
CCCCc1c(Cc2cccc(F)c2)ncn1CCc1ccccc1OC	-66*	.	.	-27%	32µM*	-3%
Cc1ccc(CNc2nc(N)c([N+](=O)[O-])c(NCc3ccccc3)n2)cc1	-61*	10%	4%	-11%	4%	3%
Cc1cc(C)c(NC(=O)/C=C\C(=O)O)c([N+](=O)[O-])c1	5	16µM*	14%	32µM*	8%	-13%
Cc1ccc(NC(=O)Cc2ccccc2F)cc1S(=O)(=O)N1CCCCCC1	-78*	7%	.	7%	-11%	-3%
c1ccc(C[C@H]2CNCCN2CC2(c3ccccc3)CC2)cc1	29	45µM*	.	11%	-6%	4%
CCCN(CC(=O)Nc1ccccc1C)C(=O)COC(=O)CSc1ccc([N+](=O)[O-])cc1	-3	-4%	.	-9%	-6%	-16%
Cc1ccc(S(=O)(=O)N2CCc3ccccc3C2)cc1	-26	?	24%	7%	9%	-10%
O=C(Nc1ccc(C(=O)N2CCOCC2)cc1)c1cc(-c2cccnc2)nc2ccc(Br)cc12	-107*	14%	-6%	8%	?	0%
C=C(C)C(=O)Nc1cccc(C2=NOC3(C2)C[C@@H](C(N)=O)N(C(=O)c2cc([N+](=O)[O-])cc([N+](=O)[O-])c2C)C3)c1 (stereo not given in full)	53	3%	-12%	8%	1%	-3%
CC1CCN(C(=O)N2c3ccccc3Sc3ccccc32)CC1	-40	0%	2%	-5%	?	-12%
N#Cc1nc(-c2cccc3ccccc23)oc1NCC1CCCO1 (stereo not given)	-67*	13%	-17%	-8%	7%	-2%
O=C(c1ccco1)N1CCN(c2nc3ccccc3n3nnnc23)CC1	-28	-24%	6%	-9%	-25%	-8%
CCCCNC(=O)c1nc2ccccc2nc1-c1ccc(F)c(F)c1	53	.	.	.	.	.
COc1ccc(C(=O)N2CCn3c(C)ccc3C2C)cc1 (stereo not given)	-36	28µM*	?	-10%	2%	4%
Cc1ccc(C2NC(=O)c3c(sc(C)c3C)N2)c(O)c1 (stereo not given)	40	25µM*	-19%	0%	.	-22%
O=C(Nc1ccc(Br)cc1)c1ccc(F)c(S(=O)(=O)N2CCc3ccccc32)c1	-92*	3%	.	.	?	-3%
O=C1c2cccc3c(O)ccc(c23)C(=O)N1c1ccc(Cl)cc1	-72*	25µM*	?	34%	13µM*	-6%
COc1ccc(-c2nn3c(=O)cc(CN4CCN(C(=O)c5ccc(C(C)(C)C)cc5)CC4)nc3s2)cc1	8	-1%	.	.	?	1%
COc1ccc(CN2CCSCC2)cc1C	7	-1%	-16%	6%	.	2%
CCn1c(C(=O)NCc2ccccc2C)cc2oc3ccccc3c21	-82*	-5%	.	.	-6%	-11%
COc1ccc(Cl)cc1N1Cc2ccccc2C1	-1	45µM*	-15%	98%	-21%	1%
Cc1ccc(-c2nc(CN(CC3CCC3)CC3CCCO3)c(C)o2)s1 (stereo not given)	?	56µM*	-2%	-15%	-12%	1%
CCC1CN(Cc2ccc(COC)o2)Cc2cc(OC)ccc2O1 (stereo not given)	.	.	.	.	-7%	.
COc1cccc(NC(=O)c2ccc(-c3ccc([N+](=O)[O-])cc3)o2)c1	?	25µM*	-6%	-13%	-13%	0%
CCS(=O)(=O)c1ccc(C(=O)Nc2cccc(Cl)c2)c(Cl)c1Cl	?	7%	0%	4%	28µM*	0%
SMILES	HCMV antiviral	Sm TGR inh	FBPA Giardia inh	RE007 growth inh	FMDV inh	Tb PYK inh
Cc1ccc2c(Cl)cc(Cl)c(O)c2n1	-75*	.	-6%	?	10µM*!	-9%
CC(C)(C)c1cc[n+](C2=C([O-])c3ccccc3C(=O)/C2=N\S(=O)(=O)c2ccccc2)cc1	-4	-16%	?	0%	?	-1%
Cc1c(C(=O)N2CCOCC2)sc(NC(=O)CCl)c1C#N	?	40µM*	1%	4%	-9%	-1%
CCOc1ccccc1N(C)C(=O)Cn1cnc2onc(-c3ccc(F)cc3)c2c1=O	17	6%	.	.	0%	6%
Nc1nc(-c2ccc(NC(=O)c3ccco3)cc2)cs1	15	12%	1%	-24%	-60%	1%
Cc1ccc(-c2c3c(=O)n(C)c(=O)n(C)c3cn2Cc2ccccc2)cc1	-5	45µM*	-9%	5%	-11%	-8%
CCOc1ccc(-c2nc(C#N)c(N3CCCCCC3)o2)cc1	-70*	-1%	-1%	-9%	-25%	1%
Cc1ccc(S(=O)(=O)N[C@@H](CCc2ccccc2)CC(=O)C(C)(C)C)cc1	.	.	-3%[12.9 µM]	.	.	.
COC(=O)CCN(Cc1ccc(OC)cc1OC)S(=O)(=O)c1ccccc1Br	3	.	.	.	.	.
COC(=O)CCC(=O)OC1(C)C(=O)C=C2C=C(c3ccsc3)OC=C2C1=O (stereo not given)	.	.	6%	-6%	-14%	-4%
COc1ccccc1CCn1cnc(-c2ccc(OC)c(OC)c2)c1C(C)C	-109*	.	.	?	?	6%
CCOc1ccccc1NC(=O)Cn1ncc2c([nH]c3ccccc32)c1=O	20	-1%	.	.	-15%	-5%
COC(=O)[C@@H]1CCCN1C(=O)c1c(OC)cc(=O)n2c1CCN(Cc1ccc3cccnc3c1)CC2	.	.	.	.	2%	.
CCCCCNC(=O)Cn1c(=O)c2c(ncn2CC(C)C)n(Cc2ccccc2)c1=O	10	7%	7%	9%	-6%	8%
COc1ccc(/C=N/NC(=S)Nc2ccccc2[N+](=O)[O-])cc1O	-66*	-2%	-7%	-26%	-2%	-7%
O=C(CSc1nnc(NC(=O)C2CC(=O)N(c3ccccc3)C2)s1)NCc1ccco1 (stereo not given)	13	45µM*	-11%	-6%	-15%	5%

Screening results: PubChem BioAssay, National Center for Advancing Translational Sciences (NCATS)
